Drawing on PubChem BioAssay (NCATS), this text covers Potency for 18 compounds.

The structures appear in SMILES notation. Results filed as inconclusive are left out. Activity calls are given as the source filed them. Calls come from the whole dose curve; as a rule, active = well fitted inhibition curve with a large enough effect; inconclusive = small, poorly fitted or top-dose-only effect; inactive = flat fitted curve, though single readings scatter.

Test in all cases: qHTS profiling for inhibitors of Plasmodium falciparum proliferation (AID 504749); note: nearly all actives have a fitted effect of over 60% in size
Common to all, as to settings: P. falciparum in erythrocytes, SYBR Green DNA, 72 h; series mostly up to 28.7 µM
In general terms: In qHTS, concentration-response curves come from the screen itself.

Experiment [1] concerns P94_40. A digest of the protocol: (§1)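 SYBR Green fluorescence of parasite DNA, read after lysis and overnight dark incubation, measured growth over 72 h in erythrocyte culture at 0.3% parasitemia and 2.5% hematocrit. Data normalised to DMSO and 0.29 uM artemisinin, with plate-drift correction.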
Experiment [2] has as its system PAD. A digest of the protocol: as §1
Experiment [3] concerns PC15. A digest of the protocol: as §1
The test system of experiment [4] is PC26. The method, boiled down: as §1
In experiment [5] the test system is PC49. The method, boiled down:
as §1

The subject of experiment [6] is SC27B. A digest of the protocol:
as §1

Experiment [7] has as its system TAB109. The method, boiled down:
as §1

In experiment [8] the test system is TAB113. A digest of the protocol: as §1
Experiment [9] deals with TAB165. A digest of the protocol: as §1
Experiment [10] relates to W2. The method, boiled down:
as §1
Potency is the fitted concentration of half-maximal effect.

On to `CCC(=O)c1c(O)cc(O)cc1O`, for which the Potency result in experiment [1], in experiment [2], in experiment [3], in experiment [4], in experiment [5] and in experiment [6] was “inactive” in each case. Also, the Potency result in experiment [7], in [8], in experiment [9] and in experiment [10] was “inactive” in each case.

Regarding `NCCCC[C@H](N[C@@H](CCc1ccccc1)C(=O)O)C(=O)N1CCC[C@H]1C(=O)O`, the Potency entry in experiment [1], in [2], in experiment [3], in experiment [4], in [5] and in experiment [6] was “inactive” throughout. Further, the Potency result in experiment [7], in experiment [8], in [9] and in experiment [10] was “inactive” throughout.

As to `O=c1ccc2ccccc2o1`, the Potency result in [1], in experiment [2], in [3], in experiment [4], in experiment [5] and in experiment [6] was “inactive” in each case. The Potency entry in experiment [7], in [8], in experiment [9] and in [10] was “inactive” each time.

On to `CC(C)(C)CC(C)(C)c1ccc(OCCOCC[N+](C)(C)Cc2ccccc2)cc1`, for which the Potency was 5.01 µM (active) in experiment [1]; 8.91 µM (active) in experiment [2]; 5.01 µM (active) in [3]; 4.26 µM (active) in experiment [4]; 6.31 µM (active) in experiment [5]; 5.62 µM (active) in experiment [6]. Further, the Potency in experiment [7] was 5.62 µM (active); in experiment [8], 3.55 µM (active); in [9], 3.16 µM (active); in [10], 1.2 µM (active).

As for `CC(C)(C)CC(C)(C)c1ccc(O)c(Cc2ccc(Cl)cc2Cl)c1`, the Potency in experiment [1] is 1 µM (active); in experiment [2], 1 µM (active); in experiment [3] it was 2.24 µM (active); in experiment [4], 1.51 µM (active); in [5], 1.78 µM (active); in experiment [6] it was 1.26 µM (active). Also, the Potency in [7] was 2 µM (active); in [8], 1.12 µM (active); in [9] it was 0.794 µM (active); in [10], 0.426 µM (active).

Consider `CC(C)COC(=O)OCN1C(=O)CN(CCN2CC(=O)N(COC(=O)OCC(C)C)C(=O)C2)CC1=O`, for which the Potency entry in experiment [1], in experiment [2], in [3], in experiment [4], in [5] and in [6] was “inactive” each time. Moreover, the Potency result in experiment [7], in experiment [8], in [9] and in experiment [10] was “inactive” each time.

For the compound `CC(O)C(=O)O` (stereo not drawn), the Potency entry in experiment [1], in [2], in experiment [3], in experiment [4], in [5] and in [6] was “inactive” throughout. The Potency entry in experiment [7], in experiment [8], in experiment [9] and in experiment [10] was “inactive” throughout.

For `NC(=NCCCCCCN=C(N)/N=C(\N)Nc1ccc(Cl)cc1)/N=C(\N)Nc1ccc(Cl)cc1`, the Potency in [1] was 3.55 µM (active); in experiment [2], 3.16 µM (active); in experiment [3] it was 2 µM (active); in experiment [4], 3.79 µM (active); in experiment [5] it was 3.16 µM (active); in [6] it was 0.891 µM (active). The Potency is 3.98 µM (active) in [7], 2 µM (active) in experiment [8], 0.794 µM (active) in experiment [9] and 0.849 µM (active) in experiment [10].

On to `N[C@@H](Cc1cnc[nH]1)C(=O)O`, for which the Potency entry in experiment [1], in experiment [2], in experiment [3], in experiment [4], in experiment [5] and in experiment [6] was “inactive” throughout. For the same compound, the Potency entry in [7], in experiment [8], in [9] and in experiment [10] was “inactive” each time.

On to `Cc1c(N(C)CS(=O)(=O)O)c(=O)n(-c2ccccc2)n1C`, for which the Potency entry in [1], in [2], in experiment [3], in experiment [4], in experiment [5] and in experiment [6] was “inactive” throughout. Besides, the Potency result in experiment [7], in [8], in [9] and in experiment [10] was “inactive” each time.

As for `C[C@H]1[C@H](NC(=O)/C(=N/OC(C)(C)C(=O)O)c2csc(N)n2)C(=O)N1S(=O)(=O)O` (stereo in doubt), the Potency entry in [1], in experiment [2], in [3], in experiment [4], in [5] and in [6] was “inactive” throughout. Besides, the Potency result in experiment [7], in experiment [8], in experiment [9] and in experiment [10] was “inactive” each time.

On to `CN(C(=O)CN(CCO)CC(=O)N(C)C(C)(C)Cc1ccccc1)C(C)(C)Cc1ccccc1`, for which the Potency entry in [1], in experiment [2], in experiment [3], in experiment [4], in experiment [5] and in [6] was “inactive” each time. Besides, the Potency entry in experiment [7] and in [8] was “inactive” in each case. In [10], the Potency was 3.61 µM (active).

As for `CC(C)(C(=O)c1cccnc1)c1cccnc1`, the Potency result in experiment [1], in [2], in experiment [3], in experiment [4], in experiment [6] and in experiment [7] was “inactive” throughout. Further, the Potency result in experiment [8], in experiment [9] and in experiment [10] was “inactive” each time.

As for `COc1ccc(CCN2CCC(Nc3nc4ccccc4n3Cc3ccc(F)cc3)CC2)cc1`, the Potency in [1] was 3.16 µM (active); in [2], 3.98 µM (active); in experiment [3], 6.31 µM (active); in [4], 6.75 µM (active); in experiment [5], 4.47 µM (active); in experiment [6], 3.98 µM (active). Also, the Potency was 2.51 µM (active) in experiment [7], 3.98 µM (active) in [8], 2.82 µM (active) in experiment [9] and 3.01 µM (active) in experiment [10].

On to `COc1cccc2c1C(=O)c1c(O)c3c(c(O)c1C2=O)C[C@@](O)(C(C)=O)C[C@@H]3O[C@H]1C[C@H](N)[C@H](O)[C@H](C)O1`, for which the Potency in experiment [1] is 3.55 µM (active); in experiment [2], 4.47 µM (active); in [3], 10 µM (active); in experiment [4] it was 5.36 µM (active); in experiment [5], 7.08 µM (active); in experiment [6] it was 5.01 µM (active). For the same compound, the Potency in experiment [7] was 3.55 µM (active); in experiment [8], 5.01 µM (active); in experiment [9], 2.24 µM (active); in experiment [10], 1.35 µM (active).

Turning to `COC1=CC(=O)C[C@@H](C)[C@]12Oc1c(Cl)c(OC)cc(OC)c1C2=O`, the Potency result in experiment [1], in [2], in experiment [3], in experiment [4], in [5] and in experiment [6] was “inactive” in each case. Besides, the Potency result in experiment [7], in [8], in experiment [9] and in experiment [10] was “inactive” in each case.

Consider `NCCc1ccn[nH]1`, for which the Potency entry in experiment [1], in experiment [2], in experiment [3], in experiment [4], in experiment [5] and in [6] was “inactive” throughout. Further, the Potency result in experiment [7], in [8], in experiment [9] and in [10] was “inactive” each time.

Regarding `COc1c2occc2c(OC)c2c(=O)cc(C)oc12`, the Potency result in [1], in experiment [2], in experiment [3], in experiment [4], in experiment [5] and in [6] was “inactive” throughout. Also, the Potency entry in [7], in experiment [8], in experiment [9] and in [10] was “inactive” each time.
